Compounds without any hit were thinned out: in the full panel of roughly 83,000, 20% have a hit.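 For each line, cells grew in 96-well plates with the test compound present at a single concentration for 48 hours.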 Active and inactive are the calls of the source. Rule for the calls: active = growth percent below 10; inactive = the rest.
These compounds were tested on HOP-62 NSCLC (assay: NCI-60 one-dose screen, 48 h (100 = growth as untreated, 0 = no growth, -100 = all killed)). Conditions: 10 µM unless noted.

SMILES | growth
COc1cc(OCc2cccc(-c3ccccc3)c2C)cc(OC)c1CN1CCCCC1C(=O)NCCOCCOCCN (configuration not stated) | 89.8% (inactive)
COc1ccc(-c2cn(Cc3ccc4c(Br)cc(Br)c(O)c4n3)nn2)cc1 | 98.4% (inactive)
O=c1c(Cc2ccc(F)cc2)cc(-c2ccccc2)nn1C/C(=N/O)c1ccccc1 | 62.7% (inactive)
C1=C2CCCC3=Cc4ccccc4OC23Oc2ccccc21 | 41.6% (inactive)
N/C(=N\c1nc2ccccc2s1)NC(=O)Nc1ccccc1 | 30% (inactive)
C=C(C)[C@@H]1CC[C@]2(COCCCNCCCN)CC[C@]3(C)[C@H](CC[C@@H]4[C@@]5(C)CC[C@H](OCCCN)C(C)(C)[C@@H]5CC[C@]43C)[C@@H]12 | -59.1% (active)
N#CC1=C(N)Oc2c(ccc3ccccc23)C1c1cc2ccccc2n2nnnc12 (configuration not stated) | 24.6% (inactive)
CC(C)(C#N)c1cc(C(=O)Nc2cc(Nc3ncccc3-c3ncnc4nc[nH]c34)ccc2F)cc(C(F)(F)F)c1 | 45.7% (inactive)
CN1CCN(CC(=O)N(C)c2ccc(N=C(c3ccccc3)c3c(O)[nH]c4ccc([N+](=O)[O-])cc34)cc2)CC1 | 85.1% (inactive)
Cc1c(Cl)cccc1NC(=O)c1sc2nc3c(cc2c1N)CCCC3 | 25.2% (inactive)
COC(=O)c1c(C)nc(C)c2c1C(=O)C(Br)=C(NCCN1CCOCC1)C2=O | 133% (inactive)
COc1ccccc1NC(=O)n1c(=O)cc(C)c2ccc(O)cc21 | 102% (inactive)
C#CCOC(=O)C(N)CSSCC(N)C(=O)O (configuration not stated) | 94.9% (inactive)
CN(C)CCOc1nc2c3cc([N+](=O)[O-])ccc3nn2c2ccccc12 | 30.2% (inactive)
CC(=O)Oc1ccccc1C(=O)N(Cc1ccc2c(Cl)cc(Cl)c(O)c2n1)c1ccccc1 | 36.6% (inactive)
C=CCOC(=O)C1=C(C)N(CC)C(=O)N(CC)C1c1c(Cl)n(C)c2ccccc12 (configuration not stated) | 84.1% (inactive)
CNC(=O)c1cc(Oc2ccc3nc(NC(=O)c4cc(C(F)(F)F)cc(C(F)(F)F)c4)sc3c2)ccn1 | 16.3% (inactive)
COc1cc(C2=Nc3c(N)nc(N)nc3NC(c3cccc(Nc4ccnc5cc(C(F)(F)F)ccc45)c3)C2)cc(OC)c1OC (configuration not stated) | 86.3% (inactive)
c1ccc2[nH]c(-c3ccc(-c4nccc5c4[nH]c4ccccc45)cc3)nc2c1 | 86.1% (inactive)
COc1ccc(/C=C2/CCc3cc4ccc(OC)cc4[o+]c32)c(O)c1 | 95.9% (inactive)
Cc1c(-c2cnc3ccc(Cl)cc3c2C(=O)O)nnn1-c1ccc(Cl)cc1 | 89.4% (inactive)
COc1ccc(NC(=O)c2ccc(NC3=C(c4ccc(Cl)cc4)C(=O)NC3=O)cc2)cc1 | 80.8% (inactive)
O=C1CC2C=CCN2C=C1NC(=O)c1ccccc1 (configuration not stated) | 114% (inactive)
COc1cccc(CNc2nnc(C)c(C)n2)c1O | 95.6% (inactive)
COc1cc2c(c(OC)c1OC)CCC(c1cccc(C(=O)Nc3ccc([N+](=O)[O-])cc3)c1)O2 (configuration not stated) | 76.7% (inactive)
CO[C@]12C=C/C(=C(/C(=O)OCc3cccnc3)C(=O)CCCCCCCC[C@]3(OC)C=C/C(=C(/C(=O)OCc4cccnc4)C(=O)CCCCCCCC1)O3)O2 | -33.1% (active)
O=c1cc(-c2nccc3c2[nH]c2ccccc23)c2cc(Cl)ccc2o1 | 32.7% (inactive)

Source: PubChem BioAssay (NCI)
